Screening results (PubChem BioAssay)
Shown are actives, neighbours in structure and some others; about 1.4% of the full set was active somewhere.
HSV augment: enhancers of HSV replication in host cells, fold increase, host cell viability; HSV replication augmentation in cells; maximum fold increase; 0.005% of 220,000 active; AID 1956, 2009; in the data active = maximum fold increase above about 1.5; tested in PC3 cells
Furin inhibitor: human furin inhibitors, primary screen, biochemical, fluorescence intensity | AID 463115, 2010 | purified furin, fluorogenic substrate cleavage | 0.061% of 220,000 active | inhibition, % at 20 µM or 30 µM; in the data active = inhibition above about 25%
Pf gamet viab: late stage P. falciparum gametocyte viability inhibitors, primary screen, ATP luminescence, HTS; P. falciparum stage V gametocytes, 24 h; inhibition, % at 10.9 µM; 0.065% of 150,000 active; AID 743093, 2013;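 active = inhibition above the mean plus 3 SD of compounds within the control limits, set per campaign, cut at about 38% in these data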;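 also: 0% = DMSO wells and 100% = medium only without gametocytes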
PGE2 EP2 inh: human EP2 receptor antagonists, primary screen, TR-FRET cAMP, C6 glioma cells | Prostaglandin E2 receptor EP2 subtype (Homo sapiens), P43116 | C6 glioma cells expressing human EP2; cells stimulated with saturating PGE2 | inhibition, % at 25 µM | 0.52% of 260,000 active;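 active = percent inhibition above 40 after rounding to a whole number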;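 also: rat C6 glioma host cells with rolipram phosphodiesterase inhibitor present; the protocol text gives 20 µM as final concentration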
Target sequence (P43116 whole entry, looked up): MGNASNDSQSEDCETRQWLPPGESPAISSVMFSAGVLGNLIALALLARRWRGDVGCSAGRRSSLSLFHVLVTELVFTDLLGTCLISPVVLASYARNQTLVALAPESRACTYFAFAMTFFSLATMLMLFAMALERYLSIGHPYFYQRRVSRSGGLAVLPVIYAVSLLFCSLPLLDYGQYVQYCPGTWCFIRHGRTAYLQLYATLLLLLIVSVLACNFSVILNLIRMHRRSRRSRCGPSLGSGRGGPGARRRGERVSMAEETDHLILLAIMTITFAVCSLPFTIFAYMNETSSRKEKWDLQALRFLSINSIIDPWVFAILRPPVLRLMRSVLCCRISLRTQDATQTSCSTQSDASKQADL
EP2 mod: EP2 receptor modulators, cAMP readout, primary screen, cell-based, HTRF cAMP, PGE2 stimulation | induction, % at 25 µM | EP2-expressing cells, cAMP HTRF FRET, PGE2 co-stimulation | Prostaglandin E2 receptor EP2 subtype (Homo sapiens), P43116 | AID 940, 2007 | 0.83% of 260,000 active;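 active = compounds whose cAMP rise, as percent of the full-agonist control response, exceeds 60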;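 also: rat C6 glioma line stably carrying human EP2 under a CMV promoter; the protocol text gives 20 µM as final concentration; 100% = response of wells given 1 µM PGE2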
Starred values were filed as active, the others as inactive; i = inactive; . = no result shown; ! = not confirmed by another sample.

SMILES	HSV augment	Furin inhibitor	Pf gamet viab	PGE2 EP2 inh	EP2 mod
O=C(/C=C/c1ccccc1)N(c1ccccn1)C1CCCCC1	i	-0.4	.	12.6	22.0
O=C(NCc1ccccc1)c1ccc(-c2ccccc2C(F)(F)F)o1	i	-13.6	-65.1	7.9	13.1
CCOCCn1c(SCCCc2ccccc2)nc2c1c(=O)[nH]c(=O)n2C	i	-13.8	.	16.6	62.2*
O=C(c1nc2ccc([N+](=O)[O-])cc2[nH]c1=O)[C@@H](O)c1ccc2c(c1)OCO2	.	.	.	50.4*	17.4
CCCC(c1nnnn1Cc1ccccc1)N1CCN(c2ccccc2OC)CC1 (centres undefined)	i	-23.7	-0.5	15.1	-53.0
NC(=O)c1cccc(-c2cc(Nc3ccc(OC(F)(F)F)cc3)ncn2)c1	i	-12.0	-15.8	59.5*	-23.5
NC(=O)CSc1nc2ccc([N+](=O)[O-])cc2[nH]1	i	-11.5	.	6.0	20.3
CCOc1ccc(N(C(=O)CNS(=O)(=O)c2ccccc2)C(CC)C(=O)NCc2ccco2)cc1 (centres undefined)	i	-3.5	4.8	2.7	25.4
COc1ccc(NC(=S)Nc2ccccc2OC)c(OC)c1	i	-31.4	.	5.6	-19.2
C(=N\Nc1nc2ccccc2s1)/c1ccc2c(c1)OCO2	i	-13.5	19.4	6.6	14.1
CC1CCN(C(=O)c2[nH]cnc2C(=O)N(C)Cc2ccccc2)CC1	.	.	-15.7	.	.
Cc1cc2cc(CN(CC3CCCO3)S(=O)(=O)c3ccc4c(c3)OCCO4)c(=O)[nH]c2cc1C (centres undefined)	.	.	.	9.8	-55.0
COCCCn1c(=S)[nH]c2sc3c(c2c1=O)CCCS3	i	-25.2	.	45.1*	-1.6
Cc1sc2nc(C3CC3)nc(SCC(=O)Nc3ccc(N(C)C)cc3)c2c1C	.	.	.	16.1	65.2*
CC(=O)Nc1ccccc1C=C1c2ccccc2-c2ccccc21	.	.	.	10.6	17.2
CCC(c1nnnn1C(C)(C)C)N(Cc1cc2cc(C)ccc2[nH]c1=O)C1CCCCC1 (centres undefined)	.	.	.	17.5	75.1*
CCOC(=O)/C=C(\C)Sc1cc(O)c2ccccc2c1O	i	-11.3	.	69.3*	-51.8
O=C(CSc1nnc(-c2ccc(F)cc2)o1)NC1CCCCC1	i	-22.1	43.1*	5.4	-21.4
COc1ccc(-n2c(COc3ccc4ccccc4c3)nnc2SCC(=O)NCc2ccco2)cc1	i	-8.2	.	9.8	-6.4
Nn1c(=S)[nH]c2sc3c(c2c1=O)CCCC3	.	.	-5.9	.	.
N#Cc1c(-c2ccc3c(c2)OCO3)cc(-c2ccccc2)nc1N	.	.	.	14.7	65.9*
O=[N+]([O-])c1cnc(Sc2ccncn2)s1	i	2.7	14.4	69.7*	-43.7
CCCCC[C@H](O)/C=C/[C@H]1C=CC(=O)[C@@H]1C/C=C\CCCC(=O)O	i	-8.5	.	8.8	103.5*
COc1c(-c2coc3cc4c(cc3c2=O)CC(O)C(C)(C)O4)ccc2c1C=CC(C)(C)O2 (centres undefined)	.	.	.	91.8*	-52.5
c1coc(C2OCC3(CO2)COC(c2ccco2)OC3)c1 (centres undefined)	i	-26.3	10.8	54.2*	32.8
SMILES	HSV augment	Furin inhibitor	Pf gamet viab	PGE2 EP2 inh	EP2 mod
CN(C(=O)c1ccc(NC(=O)Cc2cccc(NC(=O)C3CCCN(C(=O)CCc4ccccc4)C3)c2)cc1)C1CCCC1 (centres undefined)	.	.	-4.3	.	.
CS(=O)(=O)Nc1ccc(Nc2c3ccccc3nc3ccccc23)cc1	.	.	.	63.7*	-18.0
CCC(C)(C)n1nnnc1C(C(C)C)N(Cc1ccco1)Cc1cc2cc(C)ccc2[nH]c1=O (centres undefined)	.	.	.	10.8	49.0
CC(C)c1ccc(OC(=O)NCCO)cc1	i	-8.9	-26.4	6.8	17.5
Cc1ccc(NC(=O)c2[nH]cnc2C(=O)NN)cc1	i	-15.5	39.6*	12.6	6.4
Cc1cccc(-c2cc3nc4c(c(N5CCC6(CC5)OCCO6)n3n2)CCCC4)c1	.	-23.2	-2.6	.	.
COC(=O)C1=C(C)Nc2nnnn2C1c1ccccc1Cl (centres undefined)	i	-11.8	.	7.1	7.0
O=C1Nc2ccccc2C(=O)C1(Cl)Cc1ccccc1 (centres undefined)	i	-19.0	-12.8	112.2*	-18.7
Clc1ccc(-c2ccc(-c3nn4c(-c5ccco5)nnc4s3)o2)cc1	i	-10.2	.	6.2	.
COc1ccccc1C1(O)CCCN(C(=O)COc2ccc3nsnc3c2)C1 (centres undefined)	.	.	.	55.1*	-60.2
OC[C@H]1O[C@@H](n2cnc3c(Nc4ccccc4)ncnc32)[C@H](O)[C@@H]1O	i	-14.5	.	15.3	10.5
O=C(c1ccco1)N1CCN(c2c(-c3ccccc3)c3cc(Cl)ccc3[nH]c2=O)CC1	i	-20.9	.	9.0	47.2
COc1cccc(-c2sc3ccc(OC)cc3c2-c2ccc(OCCN(C)C)cc2)c1	.	.	15.2	.	.
CC1(C)CC(=O)C(C(C2=C(O)CC(C)(C)CC2=O)c2ccc(Br)s2)C(=O)C1 (centres undefined)	i	-17.3	16.1	51.0*	-78.2
O=C(COC(=O)COc1ccc(Cl)cc1)NC1CCCCC1	i	-17.6	.	10.2	13.4
O=C(Cn1c(C(F)(F)F)nc2ccccc21)Nc1ccccc1C(=O)O	i	-14.3	39.4*	6.4	43.2
CCOC(=O)C1(Cc2cccc(OC)c2)CCCN(CCO)C1 (centres undefined)	.	.	-13.9	.	.
Cc1cccc2cc(CN(CCCN3CCOCC3)Cc3nnnn3C(C)(C)C)c(=O)[nH]c12	i	-16.4	.	13.2	-0.6
Nc1ccc(N2CCCC2)cc1	.	.	.	68.3*	-94.4
Cc1nnc(SCC(=O)n2c3c(c4ccccc42)CCCC3)s1	i	-11.9	15.0	10.4	64.3*
O=c1[nH]c2ccc(Cl)cc2c(-c2ccccc2)c1CN1CCOCC1	i	-2.3	.	5.6	20.3
CSc1nc(C)cc(Nc2ccc(O)c(CN3CCOCC3)c2)n1	.	.	.	44.1*	5.9
CCn1ncc(S(=O)(=O)NCC(O)COc2ccc(C)cc2)c1C (centres undefined)	.	.	.	5.8	-22.9
COc1cc(O)c2c(O)c3c(c4c2c1[C@]1(C4)C(C)=CCCC1(C)C)[C@H](O)[C@@]1(O)CC(=O)C(C(N)=O)=C(O)[C@]1(O)C3=O	.	.	.	50.9*	27.9
CC(C)[C@]1(Cl)CC[C@H]2[C@]3(C)CCC[C@@](C)(C(=O)O)[C@H]3C[C@@H](Cl)[C@]2(Cl)[C@H]1Cl	.	.	.	47.6*	34.9
CCc1cc2c(C)ccc(C)c2nc1SCC(=O)OC	.	.	.	15.8	86.7*
COc1cc(C)nc(OCCNC(=O)COc2ccc(Cl)cc2Cl)n1	i	-16.4	.	16.1	-12.6
Nc1cc(=O)[nH]c(SCc2csc(-c3ccccc3)n2)n1	i	-18.5	13.3	6.2	-19.6
Cc1nnc(N2C(=O)C(O)=C(C(=O)c3ccco3)C2c2ccc(C(C)(C)C)cc2)s1 (centres undefined)	i	-14.9	.	57.2*	12.1
